SW480 rerep: induces DNA re-replication in SW480 colon adenocarcinoma cells. hit rate 1.8% among 340,000. AID 624297. SW480 DNA re-replication, Hoechst DNA content imaging, 48 h. Potency, µM (highest dose often 46.1 µM), most hits filed as activators; also: nearly all actives have a fitted effect of over 55% in size
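Per well, 250 cells were exposed to pinned compound for 48 hr. Nuclear DNA was visualised with Hoechst (40 min, 37 C) and total object intensity recorded by fluorescence scanning.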
KB-V1 cytotox: KB-V1 MDR subline cytotoxicity | KB-V1 MDR cells viability, CellTiter-Glo, 72 h | Potency, µM (doses to about 46.1 µM), actives largely listed as cytotoxic | hit rate 3.4% among 400,000 | AID 1347076; also: nearly all actives have a fitted effect of over 60% in size
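KB-V1 cells (P-gp-expressing MDR subline of KB-3-1) in phenol-red-free DMEM with 10% FBS were exposed to library compounds over a concentration series for 72 h at 37 degrees C. Viability read by CellTiter-Glo luminescence; concentration-effect curves fitted after normalization.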
PTAP TSG101 blk: blocks PTAP/TSG101 interaction to inhibit HIV-1 budding; Potency, µM (doses to about 115 µM), hits mostly inhibitors; Fluorescence polarization, FITC-PTAP peptide / Tsg101 binding; 340,000 tested, under 10 active; active = well fitted inhibition curve with a large enough effect in the main read-out, with a control signal flat, not every such curve was filed as active; inconclusive = small, poorly fitted or top-dose-only effect, or effect the other way, or a change in a side signal; inactive = no such curve, though single readings can be large or run the other way
Target sequence (Q99816 whole entry, looked up): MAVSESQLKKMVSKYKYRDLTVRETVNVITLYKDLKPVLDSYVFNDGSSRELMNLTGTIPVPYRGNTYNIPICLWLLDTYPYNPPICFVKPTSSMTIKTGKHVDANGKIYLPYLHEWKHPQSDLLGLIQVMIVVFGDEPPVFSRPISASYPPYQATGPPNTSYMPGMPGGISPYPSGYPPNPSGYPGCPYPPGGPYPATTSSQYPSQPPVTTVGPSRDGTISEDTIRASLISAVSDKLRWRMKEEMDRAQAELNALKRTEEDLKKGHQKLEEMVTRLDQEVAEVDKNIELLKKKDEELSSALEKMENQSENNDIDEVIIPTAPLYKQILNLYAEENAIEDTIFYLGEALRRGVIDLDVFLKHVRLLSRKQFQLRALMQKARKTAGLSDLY
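Tsg101 binding domain (10 uM final) was mixed with compound and a FITC-labeled PTAP peptide (50 nM final) in HEPES pH 7.5 buffer with NaCl, Tween 20, EDTA and TCEP; fluorescence polarization was read after 20 min at r.t.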
KB-3-1 tox: kills parental KB-3-1 adenocarcinoma cells; KB-3-1 viability, CellTiter-Glo ATP luminescence, 72 h; Potency, µM (doses to about 46.1 µM), usual class: cytotoxic; hit rate 1.4% among 400,000; AID 1347075; also: nearly all actives have a fitted effect of over 60% in size
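Cytotoxicity measured as CellTiter-Glo luminescence after 72 h at 37 C. Compound titrations were pinned onto drug-naive KB-3-1 parental adenocarcinoma cells grown in DMEM with 10% FBS, and normalized data fitted to concentration-response curves.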
MCF10A rereplic: DNA re-replication induction in MCF 10a cells | Potency, µM (series often up to 46.1 µM), most hits filed as activators | MCF 10A DNA re-replication, Hoechst nuclear intensity, 48 h | hit rate 2.9% among 350,000 | AID 624296; also: nearly all actives have a fitted effect of over 50% in size
PINK1 expr mod: modulators of PINK1 expression; hit rate 0.2% among 410,000; Potency, µM (series often up to 76.6 µM), actives largely listed as activators; PINK1 immunofluorescence, high-content cytometry, 24 h; active = well fitted activation curve with a large enough effect; inconclusive = small, poorly fitted or top-dose-only effect; cell line not stated here; also: nearly all actives have a fitted effect of over 65% in size
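PINK1 protein level read as immunofluorescence by microplate cytometer in a fixed, stained stable cell line after 24 h exposure to five compound concentrations, with CCCP as control.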
Each line names hits and unclear results; the compound was inactive in the other large screens. Shown are actives, neighbours in structure and some others; about 6.8% of the full set was active somewhere. Unless noted, calls follow the shape of the dose curve; as a rule, active = well fitted curve in the direction sought with a large enough effect; inconclusive = small, poorly fitted or top-dose-only effect, or another doubt; inactive = no such curve, though single readings can be large; an effect the other way counts as inactive or inconclusive.

Cc1cccn2c(=O)c(C(=O)NC3CCCCC3)c(O)nc12	KB-V1 cytotox inconclusive, KB-3-1 tox inconclusive
Oc1cccc(C(O)CNCc2ccc(OCc3ccc(Cl)cc3Cl)cc2)c1 (centres undefined)	SW480 rerep inconclusive, KB-V1 cytotox inconclusive, MCF10A rereplic 15µM
CC1CCCCC1NC(=O)c1ccncc1 (centres undefined)	SW480 rerep 18.4µM
CC1CCN(S(=O)(=O)N2CCC(C(=O)NCc3cccs3)CC2)CC1	KB-V1 cytotox 18.4µM
CCOC(=O)c1[nH]c(C)c(CCC(=O)N2CCN(c3cc(Cl)ccc3C)CC2)c1C	none (no result: SW480 rerep, PTAP TSG101 blk, MCF10A rereplic)
COc1ccc(C2C(=O)N(C3CCCCC3)CC(=O)N2CCc2ccc(C)cc2)cc1OC (centres undefined)	none (no result: SW480 rerep, PTAP TSG101 blk, MCF10A rereplic)
Cc1ccc(C)c(N/C(N)=N/c2nc(C)cc(C)n2)c1	KB-V1 cytotox 16µM
Cc1c(C(=O)NCCC#N)sc(=O)n1Cc1ccc(F)cc1	none (no result: SW480 rerep, PTAP TSG101 blk, MCF10A rereplic)
CCCCN(C)CC(O)Cn1cc(/C=C/C(=O)c2cccs2)c2ccccc21 (centres undefined)	SW480 rerep 23µM, KB-V1 cytotox inconclusive, KB-3-1 tox inconclusive, MCF10A rereplic 16µM
Cc1cc(Nc2cccc(Cl)c2)nc(-c2ccccc2O)n1	SW480 rerep 29.1µM, MCF10A rereplic inconclusive
O=C(NCC(c1cccs1)N1CCOCC1)c1ccc(Cl)s1 (centres undefined)	KB-V1 cytotox 16.4µM, KB-3-1 tox inconclusive, MCF10A rereplic inconclusive (no result: PINK1 expr mod)
CN1CCN(C(=O)/C=C/c2cn(-c3ccccc3)nc2-c2ccc3c(c2)OCCO3)CC1	SW480 rerep inconclusive, MCF10A rereplic inconclusive
CCN1CCN(C(c2cccs2)C(C)NS(=O)(=O)c2ccc(Br)cc2)CC1 (centres undefined)	KB-V1 cytotox 23.1µM
FC(F)(F)c1cccc(N2CCN(C(=S)NC3CCCC3)CC2)c1	KB-V1 cytotox inconclusive, KB-3-1 tox inconclusive, MCF10A rereplic inconclusive, PINK1 expr mod inconclusive
Cc1cccc(NC(=O)C2CCN(c3nccc(C)n3)CC2)c1	KB-V1 cytotox 15µM
Nn1c(Cc2cccc3ccccc23)nnc1SCc1ccccc1	KB-V1 cytotox 16µM, MCF10A rereplic inconclusive
Cc1ccc(NC2=C(Cl)C(=O)c3ccccc3C2=O)cc1	SW480 rerep 4.1µM, KB-3-1 tox inconclusive, MCF10A rereplic 7.3µM
CCOC(=O)CC(c1ccc(N)cc1)n1c(C)ccc1C (centres undefined)	none
CCc1cc2ccc(C)cc2nc1SCC(=O)Nc1cc(C)on1	none
CCOC(=O)c1ccccc1NC(=O)Cn1cc(C(=O)c2cccc(OC)c2)c(=O)c2ccc(C)nc21	none (no result: SW480 rerep, PTAP TSG101 blk, MCF10A rereplic)
COc1ccccc1CNC(=O)CCS(=O)(=O)c1ccc2c(c1)oc(=O)n2C	KB-3-1 tox inconclusive (no result: SW480 rerep, PTAP TSG101 blk, MCF10A rereplic)
COc1ccccc1NC(=O)COC(=O)c1ccccc1OCC(=O)Nc1ccc(SC(F)F)cc1	KB-V1 cytotox 13µM
O=S(=O)(NCc1c(Cl)cccc1Oc1ccccc1)c1ccc(F)cc1	SW480 rerep inconclusive, KB-3-1 tox 16.4µM, MCF10A rereplic inconclusive
CC(=O)C1(C)CCC2C3C=C(C)C4=CC(=O)CCC4(C)C3CCC21C (centres undefined)	KB-V1 cytotox 4.61µM, KB-3-1 tox inconclusive, MCF10A rereplic 16.4µM
Cc1nc(C)n(CC(=O)NCC2Cc3cc(-c4cccc(OC(F)(F)F)c4)ccc3O2)n1 (centres undefined)	none (no result: SW480 rerep, KB-V1 cytotox, PTAP TSG101 blk, KB-3-1 tox, MCF10A rereplic)
CC(C)(C)c1ccc(C2CC2C(=O)N/N=C\c2ccc[nH]2)cc1 (centres undefined)	SW480 rerep inconclusive, KB-V1 cytotox inconclusive, KB-3-1 tox 14.6µM, MCF10A rereplic inconclusive, PINK1 expr mod inconclusive
Cc1ccccc1OCC(=O)Nc1ccc2nc(SCC(=O)N3CCc4ccccc43)sc2c1	none (no result: SW480 rerep, PTAP TSG101 blk, MCF10A rereplic)
COc1cccc(C2=CC(c3ccccc3)n3nnnc3N2)c1 (centres undefined)	KB-V1 cytotox 6.51µM, KB-3-1 tox inconclusive
O=[N+]([O-])c1c(NCCCO)cc(Sc2ccc(Cl)cc2)c2nonc12	KB-3-1 tox inconclusive, MCF10A rereplic 13µM
CCOc1ccc2c(c1)C(C)=CC(C)(C)N2C(=O)Nc1ccccc1F	MCF10A rereplic inconclusive
